Assay outcomes from PubChem.
The list is not random: actives were taken first. Their share in the collection is about 1.2%.
BJeLR viability: MLPCN primary cell-based screen for lethality selective to Ras in HRASV12 cells; 300,000 compounds, 0.17% hits; BJeLR (HRASV12) viability, CellTiter-Glo ATP luminescence, 48 h; AID 1554, 2009; inhibition, % (no concentration beside the values); in the data active = inhibition above about 50%
SSB-PriA inh: inhibitors of Klebsiella pneumoniae PriA binding to SSB C-terminal tail, primary screen, biochemical, AlphaScreen | PriA–SSB C-terminal tail interaction (Klebsiella pneumoniae) | AlphaScreen SSBct-PriA binding, biotinylated peptide | inhibition, % at 33 µM | 430,000 compounds, 0.6% hits; in the data active = inhibition mostly above about 37%, no sharp cut-off; inactive = mostly below about 20%;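 also: plate controls were negative control peptide for no effect and reference peptide for full effect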
RN4220 kill: growth inhibition of S. aureus RN4220, primary screen, OD600; 16 h; inhibition, % (test concentration not listed); 330,000 compounds, 0.33% hits; in the data active = inhibition above about 85%;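 also: plate controls were untreated cells for no effect and reference antibiotic for full effect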
ugtP null kill: growth inhibition of ugtP-null S. aureus, primary screen, RN4220 ugtP deletion, OD600; 16 h; growth inhibition, % (no concentration beside the values); 330,000 compounds, 0.54% hits; in the data active = growth inhibition above about 68%;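 also: plate controls were untreated wells for no effect and antibiotic for full effect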
MazF activator: activators of E. coli MazEF toxin-antitoxin RNase, primary screen, biochemical, fluorescence, uHTS; activation, % at 20 µM; Endoribonuclease toxin MazF (Escherichia coli (strain K12)), P0AE70; 350,000 compounds, 0.32% hits; FAM/BHQ RNA-DNA oligo cleavage fluorescence, 5 h; in the data active = activation above about 50%
Target sequence (P0AE70 whole entry, looked up): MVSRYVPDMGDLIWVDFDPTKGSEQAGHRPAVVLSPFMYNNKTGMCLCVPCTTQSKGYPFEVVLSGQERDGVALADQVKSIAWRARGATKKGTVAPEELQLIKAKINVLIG
* = called active by the depositor; i = inactive; . = no result shown; + = active, no number; ! = a repeat was not active.

SMILES | BJeLR viability | SSB-PriA inh | RN4220 kill | ugtP null kill | MazF activator
COc1ccc(Oc2ccccc2/C=N/O)cc1 | -8 | . | . | . | 9
O=C(O)c1ccc(N/N=C/C(Br)=C/c2ccccc2)cc1 | -3 | i | . | . | 61*
Cc1ccn2c(=O)c(C(=O)NCCCN3CCCCC3C)c(O)nc2c1 (stereo unspecified) | -8 | 5 | 4 | 5 | -3
O=C(O)c1cnc2ccccc2n1 | 3 | -5 | -1 | -5 | 3
N#Cc1nc(Cc2ccccc2)oc1N1CCC(Cc2ccccc2)CC1 | -4 | 50* | -7 | 50 | -6
S=C(Nc1ccccc1)Nc1ccc(Cl)cc1Cl | 10 | -6 | -6 | 20 | -11
CCC1=C(OC(=O)N(CC)CC)N2C(=O)OC(=NCc3ccccc3)[C@]2(C)C2C1=CCC1C(=O)N(CC)C(=O)C12 (stereo partly specified) | . | . | 4 | 0 | .
CCN(CC)c1ccc(N2C(=O)CSC2=S)cc1 | 6 | 8 | 93 | 33* | 5
c1ccc(-c2nc3ccc(Cc4ccc5nc(-c6ccccn6)[nH]c5c4)cc3[nH]2)nc1 | . | 88* | . | . | .
O=C([O-])c1cc(-c2ccccc2)cc(-c2ccccc2)[n+]1CCc1ccc(Cl)cc1 | . | . | 88* | 100* | 18
CC(C)C(NS(=O)(=O)c1ccccc1F)C(=O)OCC(=O)NCc1ccco1 (stereo unspecified) | . | -8 | 1 | 4 | 6
CN(C)S(=O)(=O)c1cccc(C(=O)OCC(=O)NCc2ccccc2)c1 | 6 | -4 | 5 | -4 | 6
O=C(Nc1ccccc1)Nc1nc(C(=O)NCCc2c[nH]c3ccccc23)cs1 | . | 41* | . | . | .
O=C(Nc1ccc(O)c(-c2nc3ccccc3s2)c1)c1cc(=O)c2ccccc2o1 | -2 | -2 | . | . | 3
Cc1c(N=Nc2c(O)[nH]c(=S)[nH]c2=O)c(=O)n(-c2ccccc2)n1C | 9 | 53* | 6 | 0 | -3
Cc1cccc(NC(=O)CCC(=O)NN=Cc2cc([N+](=O)[O-])ccc2O)c1 | . | -20 | 94* | 84* | .
Cc1cc(CNC(=O)Nc2ccc3c(c2)OCO3)c(C)o1 | . | 39* | . | . | .
Cn1cccc1C(CNC(=O)c1ccc2c(c1)OCO2)N1CCc2ccccc2C1 (stereo unspecified) | . | 13* | . | . | .
COc1cccc(N2CCN(CC(=O)c3c(C)[nH]c4ccccc34)CC2)c1 | 12 | 2 | 14 | -21 | 6
COc1ccc(OCc2cccc(C(=O)O)c2)cc1 | 42 | -19 | -10 | -4 | 3
CCOc1cc(/C=C2/C(=N)N3OC(C)=CC3=NC2=O)ccc1OCCOc1ccccc1 | -3 | 1 | 8 | -4 | 149*
CCn1c(/C=C/c2c(C)n(CC)c3ccccc23)nc2ccccc2c1=O | -1 | 4 | 3 | -4 | 70*
CCCNC(=O)Cn1c(=O)/c(=C\c2ccc(-c3cccc([N+](=O)[O-])c3)o2)s/c1=C\C(=O)C(C)(C)C | -17 | . | . | . | 175*
COc1cccc(NC(=O)c2oc3ccccc3c2NC(=O)c2ccc(C(C)(C)C)cc2)c1 | . | -3 | . | . | .
O=C(CN1C(=O)c2ccccc2C1=O)Nc1cccc([N+](=O)[O-])c1 | -11 | 0 | . | . | 4
SMILES | BJeLR viability | SSB-PriA inh | RN4220 kill | ugtP null kill | MazF activator
O=C(NN=Cc1ccc([N+](=O)[O-])o1)c1ccccc1-n1cccc1 | . | -7 | 33 | 30 | .
Cc1cccnc1NC(=O)C1CCCN(c2ccc(-c3ccccc3)nn2)C1 (stereo unspecified) | . | -18 | . | . | .
COCc1ccc(O)c2ncccc12 | 10 | 94* | 98* | 98* | -3
CCC(=O)Nc1cc(C)nn1-c1nc(C)c(CC)c(=O)[nH]1 | . | 33 | . | . | .
CCOc1ccc(NC(=S)Nc2cccc3cnccc23)cc1 | 5 | 33 | 1 | -2 | 3
c1ccc(CNCCN2CCNCC2)nc1 | 1 | 38* | 2 | 2 | 7
CCCN(Cc1nnc(-c2cccs2)o1)C(=O)c1cc(S(=O)(=O)N2CCOCC2)ccc1C | . | -7 | 3 | 3 | 4
NC(=O)c1c(NC(=O)c2ccccc2)sc2c1CCN(Cc1ccccc1)C2 | -12 | -15 | -7 | -4 | 116*
COc1ccc(Br)c(C(=O)OCc2cc(=O)oc3cc(C)ccc23)c1 | -8 | 1 | 9 | 2 | 86*
CCOc1ccccc1C=NNC(=O)c1nnn(-c2nonc2N)c1CN1CCCC1 | . | 2 | 5 | 6 | .
CN1CCN(C2CCN(Cc3ccc(O)c4ncccc34)CC2)CC1 | . | 56* | 3 | 1 | 5
O=c1[nH]c(=O)n(C2CCCCC2)c(O)c1/C=C/C=Nc1ccccc1 | 8 | . | 6 | -1 | 96*
S=C1NCCOCCNC(=S)NCCOCCOCCOCCN1 | -5 | -17 | 5 | 8 | -11
C(=N\Nc1nc2ccccc2[nH]1)/c1ccc2ncccc2c1 | 88* | i | . | . | 3
N#Cc1c(N)nc2c(C(N)=O)c(Nc3ccccc3)sc2c1-c1ccccc1 | . | -7 | . | . | .
COc1ccc(C2CC(=O)N(CC(=O)c3ccccc3)c3ccccc3S2)cc1OC (stereo unspecified) | . | 5 | . | . | .
CCOC(=O)c1cnc(-c2ccccc2)nc1Oc1ccc(OC)cc1 | -11 | -18 | 1 | 3 | -6
COc1ccc(NC(=O)CN(C)C(=O)CSCc2c(C)noc2C)cc1 | 8 | 4 | 2 | 1 | -1
Cc1c(N=Cc2c(O)n(C)c(=O)c3ccccc23)c(=O)n(-c2ccccc2)n1C | 2 | -5 | 3 | 2 | 300*
CCCCOc1ccc(C(=O)Nc2cc3ccccc3cc2NC(=O)c2ccc(OCCCC)cc2)cc1 | . | -3 | . | . | .
CC(=O)c1c(C)oc2c1cc(NS(=O)(=O)c1ccc(C(=O)O)cc1)c1ccccc12 | -10 | -4 | 1 | 1 | 79*
CCOC(=O)/C=c1/s/c(=C/c2ccc3cc(OC)ccc3c2)c(=O)n1CC(=O)NCC1CCCO1 (stereo unspecified) | . | -10 | 2 | -3 | 80*
CCCN(CC(=O)Nc1ccccc1C)C(=O)c1ccc(-c2ccc(C(C)=O)cc2)o1 | -2 | -15 | 3 | 7 | 1
COc1ccc(NC(=S)c2ccncc2)cc1 | -2 | 82*! | 3 | 3 | -1
Cc1nc2ccccc2n1CCCOc1ccccc1Cl | . | -10 | . | . | .
NS(=O)(=O)c1ccc(CNC(=O)COc2ccc3c4c(c(=O)oc3c2)CCCC4)cc1 | 4 | -6 | 4 | 11 | 165*
c1cc2cc(-c3c(-c4ccc5c(c4)OCO5)noc3-c3ccsc3)ccc2[nH]1 | -7 | 3 | . | . | -5
CCOc1cccc2cc(-c3cc(=O)oc4cc(OC(=O)c5cccs5)ccc34)c(=O)oc12 | . | -15 | . | . | .
CCCn1nc([N+](=O)[O-])c(C(C#N)c2nc3ccccc3o2)c(Cl)c1=O (stereo unspecified) | -1 | 22 | 5 | 6 | -2
